From PubChem BioAssay (Tox21)
Records with an inconclusive call do not appear. Calls of active or inactive are those of the source. Unless noted, calls follow the shape of the dose curve; as a rule, active = well fitted curve in the direction sought with a large enough effect in the repeat runs; inconclusive = weak or mixed curves; inactive = no such curve, though single readings can be large; an effect the other way counts as inactive or inconclusive.

Columns and labels:
[1] = qHTS assay to identify small molecule agonists of the peroxisome proliferator-activated receptor delta (PPARd) signaling pathway - cell viability counter screen (AID 743211); details: PPARd-bla HEK293H viability, CellTiter-Glo luminescence, 17 h; series mostly up to 62.6 µM; also: nearly all actives have a fitted effect of over 55% in size; also: potency is read from the fitted curve at half-maximal effect
Method in brief: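 Tox21 library compounds, delivered in DMSO, were incubated 17 h with PPARd-bla HEK293H cells; cytotoxicity was taken from CellTiter-Glo luminescence read 30 min after reagent addition.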

[2] = target: Peroxisome proliferator-activated receptor delta (Homo sapiens) (UniProt Q03181); test: qHTS assay to identify small molecule agonists of the peroxisome proliferator-activated receptor delta (PPARd) signaling pathway (AID 743212; calls by dose curve); details: HEK293H PPARd-UAS-bla, beta-lactamase FRET ratio, 17 h; series mostly up to 62.6 µM
Peroxisome proliferator-activated receptor delta (Homo sapiens), sequence (Q03181 whole entry, looked up): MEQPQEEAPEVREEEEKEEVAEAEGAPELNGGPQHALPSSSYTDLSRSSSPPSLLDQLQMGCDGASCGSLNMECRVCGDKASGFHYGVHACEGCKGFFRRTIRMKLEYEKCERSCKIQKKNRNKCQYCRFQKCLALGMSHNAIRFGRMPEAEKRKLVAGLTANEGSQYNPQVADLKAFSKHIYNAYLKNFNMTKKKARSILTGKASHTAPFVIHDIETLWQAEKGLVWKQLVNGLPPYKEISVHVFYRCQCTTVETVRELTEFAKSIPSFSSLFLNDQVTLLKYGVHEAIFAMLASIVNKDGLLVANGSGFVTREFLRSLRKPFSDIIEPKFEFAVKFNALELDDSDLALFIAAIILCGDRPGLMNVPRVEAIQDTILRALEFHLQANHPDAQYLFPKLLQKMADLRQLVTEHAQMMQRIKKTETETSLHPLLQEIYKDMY
Method in brief: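 Cells expressing a UAS-driven beta-lactamase reporter (PPARd-bla HEK293H) were given test compounds after a 5 h settle and kept at 37 C. Reporter activity was then measured as FRET fluorescence using LiveBLAzer B/G substrate.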

[3] = target: Peroxisome proliferator-activated receptor delta (Homo sapiens) (UniProt Q03181); test: qHTS assay to identify small molecule antagonists of the peroxisome proliferator-activated receptor delta (PPARd) signaling pathway (AID 743215; active = well fitted inhibition curve with a large enough effect in the signal ratio in the repeat runs, not every such curve was filed as active; the % refers to the signal ratio;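 also: cells stimulated with agonist L165041 at 300 nM final during compound exposure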); details: HEK293H PPARd-UAS-bla, beta-lactamase FRET ratio, antagonist, 17 h; series mostly up to 62 µM
Method in brief: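 HEK293H GeneBLAzer PPARd UAS-bla reporter cells; cpd + L165041 300 nM final, 17 h 37 C; LiveBLAzer B/G FRET substrate 2 h RT; fluorescence intensity read-out. Antagonist mode.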

[4] = qHTS assay to identify small molecule agonists of the farnesoid-X-receptor (FXR) signaling pathway - cell viability counter screen (AID 743218); details: FXR-bla HEK293T viability, CellTiter-Glo luminescence, 16 h; series mostly up to 62.6 µM; also: nearly all actives have a fitted effect of over 45% in size; also: potency is read from the fitted curve at half-maximal effect
Method in brief: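 Luminescence from CellTiter-Glo, read after 30 min at RT, reports viability of GeneBLAzer FXR-UAS-bla HEK 293T cells treated 16 h with compounds in the wells used for the beta-lactamase reporter.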

[5] = target: Vitamin D3 receptor (Homo sapiens) (UniProt P11473); test: qHTS assay to identify small molecule antagonists of the vitamin D receptor (VDR) signaling pathway (AID 743223; active = well fitted inhibition curve with a large enough effect in the signal ratio in the repeat runs, not every such curve was filed as active; the % refers to the signal ratio); details: VDR-UAS-bla HEK293T, beta-lactamase FRET ratio, 16 h; series mostly up to 61 µM
Vitamin D3 receptor (Homo sapiens), sequence (P11473 whole entry, looked up): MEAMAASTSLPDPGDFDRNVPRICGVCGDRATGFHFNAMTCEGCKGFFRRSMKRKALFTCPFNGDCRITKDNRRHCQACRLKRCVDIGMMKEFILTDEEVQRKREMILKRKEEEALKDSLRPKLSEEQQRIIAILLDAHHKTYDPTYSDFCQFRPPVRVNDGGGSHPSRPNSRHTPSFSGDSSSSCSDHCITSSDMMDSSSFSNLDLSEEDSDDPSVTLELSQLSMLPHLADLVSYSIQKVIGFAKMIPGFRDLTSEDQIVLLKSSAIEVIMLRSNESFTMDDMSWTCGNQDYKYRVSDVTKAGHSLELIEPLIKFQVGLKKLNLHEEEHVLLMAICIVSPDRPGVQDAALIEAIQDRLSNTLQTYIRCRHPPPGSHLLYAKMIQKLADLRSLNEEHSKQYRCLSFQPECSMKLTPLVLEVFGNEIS
Method in brief: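 Quantitative HTS in VDR-bla reporter cells stimulated with 1alpha,25-dihydroxyvitamin D3, 3 nM final. Compound exposure 16 h, 37C, 5% CO2. Read-out: beta-lactamase FRET substrate fluorescence, 2 h RT.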

[6] = qHTS assay to identify small molecule antagonists of the peroxisome proliferator-activated receptor delta (PPARd) signaling pathway - cell viability counter screen (AID 743213); details: PPARd-bla HEK293H viability, CellTiter-Glo luminescence, 17 h; series mostly up to 62 µM; also: nearly all actives have a fitted effect of over 50% in size
Method in brief: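 HEK293H PPARd UAS-bla cells, 5 h pre-incubation, compound + L165041 300 nM final, 17 h 37 C; B/G FRET substrate 2 h RT; then CellTiter-Glo 30 min RT, luminescence.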

[7] = target: Bile acid receptor (Homo sapiens) (UniProt Q96RI1); test: qHTS assay to identify small molecule antagonists of the farnesoid-X-receptor (FXR) signaling pathway (AID 743217; active = well fitted inhibition curve with a large enough effect in the signal ratio in the repeat runs, not every such curve was filed as active; the % refers to the signal ratio); details: HEK293T FXR-UAS-bla, beta-lactamase ratio, CDCA-stimulated, 16 h; series mostly up to 62.6 µM
Bile acid receptor (Homo sapiens), sequence (Q96RI1 whole entry, looked up): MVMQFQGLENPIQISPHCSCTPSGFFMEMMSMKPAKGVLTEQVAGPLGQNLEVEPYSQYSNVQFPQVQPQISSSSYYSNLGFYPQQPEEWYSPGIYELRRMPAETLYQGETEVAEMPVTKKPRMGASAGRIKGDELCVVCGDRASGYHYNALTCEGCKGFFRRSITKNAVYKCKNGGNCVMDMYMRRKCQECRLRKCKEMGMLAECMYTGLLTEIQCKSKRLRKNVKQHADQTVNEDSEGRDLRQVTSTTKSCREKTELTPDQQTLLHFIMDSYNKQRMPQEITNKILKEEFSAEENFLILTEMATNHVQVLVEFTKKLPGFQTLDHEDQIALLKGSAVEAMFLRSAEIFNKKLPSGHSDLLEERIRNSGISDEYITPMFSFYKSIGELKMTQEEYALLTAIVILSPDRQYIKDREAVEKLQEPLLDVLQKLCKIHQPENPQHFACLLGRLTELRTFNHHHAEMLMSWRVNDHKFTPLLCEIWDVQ
Method in brief: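 Read-out: beta-lactamase FRET fluorescence (LiveBLAzer B/G substrate, 2 h, room temperature) in GeneBLAzer FXR-UAS-bla HEK 293T cells. Compounds were co-dosed with 50 uM chenodeoxycholic acid (final) and incubated 16 h at 37 °C.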

[8] = target: Bile acid receptor (Homo sapiens) (UniProt Q96RI1); test: qHTS assay to identify small molecule agonists of the farnesoid-X-receptor (FXR) signaling pathway (AID 743220; active = well fitted activation curve with a large enough effect in the signal ratio in the repeat runs, not every such curve was filed as active; the % refers to the signal ratio); details: HEK293T FXR-UAS-bla, beta-lactamase FRET ratio, 16 h; series mostly up to 62.6 µM
Method in brief: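 FXR-UAS-bla HEK 293T cells carrying a UAS-driven beta-lactamase reporter were plated for 5 h at 37C/5% CO2, then exposed to DMSO-dissolved Tox21 10K compounds for 16 h at 37C. A LiveBLAzer B/G FRET substrate was loaded for 2 h at room temperature before fluorescence reading.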

[9] = target: Vitamin D3 receptor (Homo sapiens) (UniProt P11473); test: qHTS assay to identify small molecule agonists of the vitamin D receptor (VDR) signaling pathway (AID 743222; calls by dose curve); details: HEK293T VDR-UAS-bla, beta-lactamase FRET ratio, 16 h; series mostly up to 63.5 µM
Method in brief: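 Beta-lactamase reporter readout (LiveBLAzer B/G FRET, 2 h RT) in VDR-bla cells after 16 h compound treatment at 37C, 5% CO2; cells pre-incubated 4 h before pin transfer of DMSO solutions.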

[10] = qHTS assay to identify small molecule antagonists of the farnesoid-X-receptor (FXR) signaling pathway - cell viability counter screen (AID 743221; active = well fitted cell-killing curve with a large enough effect in the repeat runs, not every such curve was filed as active; also: nearly all actives have a fitted effect of over 50% in size); details: FXR-bla HEK293T viability, CellTiter-Glo luminescence, 16 h; series mostly up to 62.6 µM
Method in brief: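 Cytotoxicity is taken from ATP luminescence (CellTiter-Glo, 30 min, room temperature) in FXR-bla HEK 293T cells previously incubated 16 h at 37 C with compound and chenodeoxycholic acid at 50 uM final.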

Measured: Potency

CNC(=O)O/N=C(\C)SC
inactive: [1] | [2] | [3] | [4] | [5]

CCC(C)n1c(=O)[nH]c(C)c(Br)c1=O (centres undefined)
not listed: [2] | [3] | [10]
inactive: all other assays above

CCOP(=S)(OCC)Oc1cc(-c2ccccc2)on1
inactive: [1] | [2] | [7] | [4] | [10]

O=NN1CCN(N=O)CC1
not listed: [2] | [3]
inactive: all other assays above

N#CCBr
not listed: [2] | [3]
inactive: all other assays above

OC(c1ccccc1)(c1ccccc1)C1CCNCC1
inactive: [1] | [6] | [7] | [4] | [8] | [10]

Cc1ncc(CNC(=O)N(CCCl)N=O)c(N)n1
inactive: [1] | [2] | [7] | [10]

C1CCC(C2CCCCC2)CC1
not listed: [2] | [4] | [10]
inactive: all other assays above

N#Cc1ccncc1
inactive: [1] | [2] | [3] | [10] | [9]

CCS(=O)(=O)C(C)(C)S(=O)(=O)CC
inactive: [1] | [6] | [7] | [4] | [8] | [5]

O=C(O)C(Br)CBr (centres undefined)
inactive: [1] | [6] | [3] | [4] | [10]

COc1cccc(C(=O)NN(C(=O)c2cc(C)cc(C)c2)C(C)(C)C)c1C
inactive: [1] | [2] | [3] | [10] | [5]

Cc1ncsc1CCCl
inactive: [1] | [2] | [4] | [10] | [5]

CN(N=O)C(N)=O
not listed: [2] | [3]
inactive: all other assays above

CC(C)(C)OC(=O)c1ncn2c1[C@@H]1CCCN1C(=O)c1c(Br)cccc1-2
inactive: [1] | [2] | [4] | [5]

Cc1cccc(C#N)c1
not listed: [2] | [5] | [9]
inactive: all other assays above

CN/C(=N\[N+](=O)[O-])NCC1CCOC1 (centres undefined)
not listed: [2] | [3] | [9]
inactive: all other assays above

CNNC
inactive: [1] | [6] | [7] | [4] | [8] | [9]

BrCCCCCCBr
inactive: [1] | [2] | [4] | [10] | [9]

ClC(Cl)C(Cl)Cl
not listed: [2] | [3] | [9]
inactive: all other assays above

O=S(=O)(O)C(F)(F)C(F)(F)C(F)(F)C(F)(F)C(F)(F)C(F)(F)F
not listed: [2] | [5] | [10]
inactive: all other assays above

c1ccc(N2CCNCC2)cc1
not listed: [2] | [3] | [9]
inactive: all other assays above

CN1CCC(N(Cc2ccccc2)c2ccccc2)CC1
active: [1] 26.6 µM
inactive: [2] | [3] | [10] | [5]

COC(=O)C(c1ccccc1)C1CCCCN1 (centres undefined)
not listed: [2] | [3] | [10]
inactive: all other assays above

O=[N+]([O-])c1ccc(CBr)cc1
inactive: [1] | [2] | [4] | [10]

O=C(N[C@H]1CN2CCC1CC2)c1cc2ccoc2cn1
inactive: [1] | [2] | [4] | [10]

O=C(CCN1CC1)OCC(CO)(COC(=O)CCN1CC1)COC(=O)CCN1CC1
inactive: [1] | [6] | [7] | [4] | [8] | [10]

CCCSP(=O)(OCC)Oc1ccc(Br)cc1Cl (centres undefined)
not listed: [4] | [6] | [7]
inactive: all other assays above

Nc1cnn(-c2ccccc2)c(=O)c1Cl
inactive: [1] | [6] | [3] | [4] | [10] | [9]

CC(C)CP(=S)(S)CC(C)C
inactive: [1] | [7] | [10]

c1cc[c]([Hg][c]2ccccc2)cc1
inactive: [2] | [6] | [10] | [9]

ClC(Cl)(Cl)C(Cl)(Cl)Cl
inactive: [1] | [4] | [10] | [9] | [5]

CC(C(O)c1ccccc1)N(C)C/C=C/c1ccccc1 (centres undefined)
inactive: [6] | [4] | [9] | [5]

CCOP(=S)(OCC)Oc1ncn(-c2ccccc2)n1
not listed: [2] | [3] | [4]
inactive: all other assays above

CCOP(=S)(OCC)Oc1nc(Cl)n(C(C)C)n1
inactive: [1] | [4] | [10] | [9] | [5]

[As]#[In]
inactive: [1] | [6] | [4] | [10]

CN1CCN(C(=O)O[C@H]2c3nccnc3C(=O)N2c2ccc(Cl)cn2)CC1
not listed: [2] | [3] | [6]
inactive: all other assays above

Cc1ncc2n1-c1ccc(Cl)cc1C(c1ccccc1F)=NC2
inactive: [1] | [6] | [4] | [9] | [5]

COC(=O)c1ccccc1S(=O)(=O)NC(=O)Nc1nc(C)cc(C)n1
inactive: [1] | [6] | [4] | [10] | [9] | [5]

CCCCCCBr
inactive: [1] | [5]

COc1cc(C[C@@H](C)N)c(OC)cc1C
not listed: [1]
inactive: all other assays above

CCOP(=S)(Oc1cnc(C(C)(C)C)nc1)OC(C)C (centres undefined)
inactive: [2] | [3] | [4] | [10] | [5]

CCCCP(CCCC)CCCC
not listed: [1] | [6] | [8]
inactive: all other assays above

C[N+](C)=CCl
inactive: [1] | [6] | [4] | [10] | [5]

O=P(O)(Oc1ccccc1)Oc1ccccc1
inactive: [1] | [7] | [4] | [8] | [10] | [5]

CC(Oc1ccc(Oc2ncc(C(F)(F)F)cc2Cl)cc1)C(=O)O (centres undefined)
active: [4] 21.9 µM
inactive: [6] | [3] | [5]

CC1CN1P(=O)(N1CC1C)N1CC1C (centres undefined)
inactive: [1] | [4] | [10] | [9] | [5]

O=C(CCCN1CCC(n2c(=O)[nH]c3ccccc32)CC1)c1ccc(F)cc1
inactive: [1] | [4] | [10] | [9]

CC1(C)C(=O)NC(=O)NC1=O
inactive: [1] | [6] | [4] | [10] | [9]

O=C1CN2CCOC2(c2ccccc2Cl)c2cc(Cl)ccc2N1 (centres undefined)
not listed: [1] | [7]
inactive: all other assays above

CCOC(=O)N(C)C(=O)CSP(=S)(OCC)OCC
inactive: [2] | [6] | [4] | [8] | [10]

CCCSP(=S)(OCC)Oc1ccc(Cl)cc1Cl (centres undefined)
inactive: [2] | [3] | [4] | [10] | [5]

C=CCC1=C(C)[C@@H](OC(=O)[C@@H]2[C@@H](C=C(C)C)C2(C)C)CC1=O
inactive: [6] | [10] | [9]

c1coc(-c2nc3ccccc3[nH]2)c1
not listed: [1] | [7] | [8]
inactive: all other assays above

CCOP(=S)(OCC)SCSc1ccc(Cl)cc1
inactive: [1] | [3] | [7] | [4] | [8] | [10]

COc1cc(OC)nc(Sc2cccc(Cl)c2C(=O)O)n1
inactive: [1] | [6] | [4] | [10] | [9] | [5]

N#CC(CCc1ccc(Cl)cc1)(Cn1cncn1)c1ccccc1 (centres undefined)
not listed: [1] | [6] | [10]
inactive: all other assays above

CCS(=O)(=O)CCSP(=O)(OC)OC
inactive: [2] | [6] | [3] | [4] | [10]

CC(CC(C#N)(c1ccccc1)c1ccccc1)N(C)C (centres undefined)
not listed: [1] | [4] | [6]
inactive: all other assays above

CNC(=O)Oc1cccc(C(C)C)c1
inactive: [1] | [6] | [4] | [9] | [5]

COc1ccc2c(c1OC)CN1CCc3cc4c(cc3C1C2)OCO4 (centres undefined)
inactive: [6] | [4] | [5]

CNCC(=O)c1ccc(O)c(O)c1
inactive: [1] | [4] | [10] | [9]

CCOC(=O)/C=C(C)/C=C/C[C@@H](C)CCCC(C)C
inactive: [2] | [7] | [4] | [8] | [10]

CC1(C(=O)Nc2ccc(O)c(Cl)c2Cl)CCCCC1
inactive: [2] | [6] | [3] | [4] | [8] | [9]

C[C@]12CC[C@H]3[C@@H](CC=C4C[C@@H](O)CC[C@@]43C)[C@@H]1CC[C@@H]2O
inactive: [1] | [6] | [4] | [10] | [5]

COc1cccc2c1cc([N+](=O)[O-])c1c(C(=O)O)cc3c(c12)OCO3
inactive: [1] | [4]

COc1cc2c(cc1OC)[C@@]13CCN4CC5=CCO[C@H]6CC(=O)N2[C@H]1[C@H]6[C@H]5C[C@H]43
inactive: [1] | [6] | [4] | [9] | [5]
